The results in this text go back to PubChem BioAssay (EPA / NIEHS).

Results filed as inconclusive are left out. Activity calls are given as the source filed them. The calls were made as follows: active = hit-call score of the fitted dose curve at least 0.9, where 1 is the maximum; inconclusive = response in the unintended direction; inactive = score below 0.9.

The AC50 is the midpoint of the concentration-response curve, whichever way the signal moves.

The test can be described thus: ACEA_ER_AUC_viability: ACEA Biosciences xCELLigence Real-Time Cell Analysis on Estrogen Receptor Agonism for Viability (AID 2283782).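 Also: hit means loss of impedance signal meaning reduced cell growth or viability.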 An outline of the steps:
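Viability endpoint: reduced impedance area under the curve relative to DMSO, recorded by real-time electrode sensing over ~80 h of continuous exposure. Duplicate plates of T47D in hormone-depleted medium; eight concentrations, 1:4 dilutions, 100 uM maximum.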
As for `Cc1cc(CCC(=O)OCCOCCOCCOC(=O)CCc2cc(C)c(O)c(C(C)(C)C)c2)cc(C(C)(C)C)c1O`, the outcome was inactive. `CC(C)OCCO`: the compound was classed as inactive. Regarding `Cc1ccc(OC(=O)c2ccccc2O)cc1`, the AC50 was 50 µM (active). Take `C=CC(=C)CCCC(C)(C)OC(C)=O`: the compound was classed as inactive.

Regarding `COC(=O)c1ccc([N+](=O)[O-])cc1`, the AC50 was 80.2 µM (active). On the same count and under the same terms, the value for `C=C(C#N)C(=O)OCC` was 78.9 µM (active). For `C=CCCCCCCCCCC`, the outcome was inactive. Consider `Nc1ccc2c(O)cc(S(=O)(=O)O)cc2c1`, for which the compound was called inactive.

For `C[C@H]1C[C@@H](O)CC(C)(C)C1`, the concentration at half-maximal activity (AC50) was 50 µM (active). For `ClC(c1ccccc1)(c1ccccc1)c1ccccc1`, the AC50 was 82.6 µM (active). As to `C=CC(C)C#N` (stereo unspecified), the result was inactive. As for `N#Cc1cscn1`, the outcome was inactive. Turning to `Brc1ccc(Br)c(Br)c1`, the AC50 is 34.9 µM (active). Still for that read-out and setting: the value for `O=C(CS)OCCOC(=O)CS` was 82.2 µM (active).

As for `CCOC(=O)C(C#N)=C(c1ccccc1)c1ccccc1`, the outcome was inactive. Still for that read-out and setting: as for `CCN(CCC#N)c1ccc(N=Nc2ccc([N+](=O)[O-])cc2)cc1`, the entry is “inactive”.

As to `Cc1ccc(N)c(S(=O)(=O)O)c1`, the outcome was inactive. Turning to `CC1=CC[C@@]23C[C@@H]1C(C)(C)[C@@H]2CC[C@H]3C`, the AC50 is 78.5 µM (active). Turning to `O=C(O)c1cccnc1C(=O)O`, the result was inactive. On the same count and under the same terms, as for `CCOC(=O)CN`, the entry is “inactive”; as for `CCCCCCCC(=O)OCCCCCC`, “inactive”; as for `CCC(C)=O`, “inactive”.

Turning to `CCCN(CCC)S(=O)(=O)c1ccc(C(=O)O)cc1`, the call was inactive.

As for `CCCCOCC`, the compound was called inactive. In the case of `CCCCCc1ccco1`, the AC50 is 35 µM (active). For the compound `CN(C)c1ccncc1`, the AC50 was 32.7 µM (active). For `COC(CC(C)CCCC(C)(C)O)OC` (stereo unspecified), the outcome was inactive. On to `COc1cc([C@@H]2c3cc4c(cc3[C@@H](O[C@@H]3O[C@@H]5CO[C@@H](C)O[C@H]5[C@H](O)[C@H]3O)[C@H]3COC(=O)[C@H]23)OCO4)cc(OC)c1O`, for which the AC50 is 10.6 µM (active). As for `COc1ccc(N)c([N+](=O)[O-])c1`, the outcome was inactive. In the case of `CCOC(=O)CCc1ccccc1`, the result was inactive. On the same count and under the same terms, as for `CN(C)C(=O)Nc1ccc(Oc2ccc(Cl)cc2)cc1`, the entry is “inactive”. Same read-out and setting: as for `CC(=O)c1c(C)c([N+](=O)[O-])c(C(C)(C)C)c([N+](=O)[O-])c1C`, the entry is “inactive”; as for `CCOCCOCCOCC`, “inactive”; as for `CCCCCCOC(=O)CCC`, “inactive”. As to `C=C(C)C(=O)OCCOCCOCCOC(=O)C(=C)C`, the call was inactive.

As to `C=C(C)C(=O)OCCOC1CC2CC1C1C=CCC21` (stereo unspecified), the AC50 is 48.6 µM (active).
